Measurements as given in the supplement of paper PMC6555819.

Tests used:
Experiment in all cases: PBM binding z-score (relative to random genomic background probes); higher = stronger binding; sequences stand for … in GC…GCGATTGACAGCGTAGAATGAAGG
[1] = tested on: FXR:RXRa (NR concentration 270 nM, RXRa partner concentration 90 nM)
Method in brief: (§1)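 Custom Agilent 4×180K protein-binding microarrays carried double-stranded probes. Their 34-nt variable regions held direct-repeat seeds, single-nucleotide variants, half-site ablations and random human genomic background sequences. Arrays were incubated 1 h with ligand-free nuclear receptor dimers in PBS pH 7.4, 2% milk, 0.02% Triton X-100, 1 mM DTT, 0.2 mg/mL BSA and 0.4 mg/ml salmon testes DNA. Antibodies against each partner (one per run) detected binding, and scanned fluorescence was regression-normalized. Binding z-scores use random background probes as reference.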

[2] = tested on: LXRa:RXRa (NR concentration 270 nM, RXRa partner concentration 90 nM)
Method in brief: as §1

[3] = tested on: LXRa homodimer (NR concentration 270 nM)
Method in brief: as §1

[4] = tested on: LXRb:RXRa (NR concentration 270 nM, RXRa partner concentration 90 nM)
Method in brief: as §1

[5] = tested on: LXRb homodimer (NR concentration 270 nM)
Method in brief: as §1

[6] = tested on: PPARa:RXRa (NR concentration 270 nM, RXRa partner concentration 90 nM)
Method in brief: as §1

[7] = tested on: PPARg:RXRa (NR concentration 180 nM, RXRa partner concentration 90 nM)
Method in brief: as §1

[8] = tested on: PPARg:RXRa 270nM:90nM, anti-RXR (NR concentration 270 nM, RXRa partner concentration 90 nM)
Method in brief: as §1

[9] = tested on: PPARg:RXRa 30nM:10nM, anti-RXR (NR concentration 30 nM, RXRa partner concentration 10 nM)
Method in brief: as §1

[10] = tested on: PPARg:RXRa 90nM:30nM, anti-RXR (NR concentration 90 nM, RXRa partner concentration 30 nM)
Method in brief: as §1

[11] = tested on: PPARg:RXRa DBDmut IVT, anti-RXR (DBD mutation: RXRa K156A/R161A, NR concentration 270 nM, RXRa partner concentration 90 nM)
Method in brief: as §1

[12] = tested on: PPARg:RXRa IVT, anti-PPARg (NR concentration 270 nM, RXRa partner concentration 90 nM)
Method in brief: as §1

[13] = tested on: PPARg DBDmut:RXRa IVT, anti-PPARg (DBD mutation: PPARg1 K132A/R137A, NR concentration 270 nM, RXRa partner concentration 90 nM)
Method in brief: as §1

[14] = tested on: PPARg DBDmut IVT, anti-PPARg (DBD mutation: PPARg1 K132A/R137A, NR concentration 270 nM)
Method in brief: as §1

[15] = tested on: PPARg homodimer (NR concentration 180 nM)
Method in brief: as §1

[16] = tested on: PXR:RXRa (NR concentration 270 nM, RXRa partner concentration 90 nM)
Method in brief: as §1

[17] = tested on: PXR homodimer (NR concentration 270 nM)
Method in brief: as §1

[18] = tested on: RARa:RXR (NR concentration 270 nM, RXRa partner concentration 90 nM)
Method in brief: as §1

[19] = tested on: RARa homodimer (NR concentration 270 nM)
Method in brief: as §1

[20] = tested on: RARb:RXRa (NR concentration 270 nM, RXRa partner concentration 90 nM)
Method in brief: as §1

Sequence	PBM binding z-score [1]	PBM binding z-score [2]	PBM binding z-score [3]	PBM binding z-score [4]	PBM binding z-score [5]	PBM binding z-score [6]	PBM binding z-score [7]	PBM binding z-score [8]	PBM binding z-score [9]	PBM binding z-score [10]	PBM binding z-score [11]	PBM binding z-score [12]	PBM binding z-score [13]	PBM binding z-score [14]	PBM binding z-score [15]	PBM binding z-score [16]	PBM binding z-score [17]	PBM binding z-score [18]	PBM binding z-score [19]	PBM binding z-score [20]
AGAACGAGTGCACGCTGAGTTGATAGCAGAGTAG	-0.478	-0.297	-0.632	-0.327	-1.13	0.0263	0.542	-0.2	-0.197	-0.307	-0.434	0.0753	0.194	-0.145	-0.176	0.739	0.603	-0.0592	-0.662	0.298
ACAGACAGGTGATGATGGTAACTCAGGCTATCAT	0.142	-0.0671	-0.0719	-0.166	-0.2	-0.0535	0.679	-0.301	0.191	0.135	-0.209	0.395	-0.375	0.608	0.0138	0.234	0.57	0.211	0.598	0.146
ACTAGCAGGCCAAGTTTGGTTCACTCAAACAAAG	-0.324	-0.317	-0.342	-0.0394	-0.539	0.158	-0.322	-0.162	-0.424	-0.301	0.651	0.311	0.0208	-0.415	-0.521	0.287	0.256	0.113	-0.755	0.54
TCATATAGGTAAACAGGGGAAAGTCCGTAAGTTA	1.29	1.09	0.283	0.925	-0.0206	1.61	1.52	2.89	3.92	3.45	4.67	3.46	1.62	0.87	1.18	0.921	0.414	1.21	0.805	0.676
CCAACTAGGTCAAAGGTCAAAGTCGAGCCAACCA	8.45	7.12	5.59	7.28	3.01	7.64	13.6	10.9	13.2	12.7	8.37	8.87	4.39	5.12	5.23	7.1	1.86	8.64	3.1	5.72
TCATATAGGTAAAATGTGAAAGTCGGTGTGGTAA	0.975	0.902	0.119	0.595	0.134	2.27	3.1	4.54	4.42	4.95	4.79	2.51	0.236	0.643	0.891	0.357	0.248	0.634	0.307	0.176
CAAACTAGGTCACGGAAGGTCAAAGTCGAATGAC	7.44	7.64	6.7	6.73	1.71	6.26	10.3	8.41	7.26	8.7	8.57	8.97	6.9	4.23	7.08	6.99	2.28	6.84	3.11	5.29
CCAGACAGGTGAAAGGTAAATCAGTCTGGTACGC	0.431	0.642	-0.205	0.749	-0.327	3.27	5.01	5.7	4	6.32	1.86	2.8	0.0874	-1.06	2.52	0.697	-0.183	1.67	0.663	1.04
GCTAGCAGGGCATTTGGGTCACTCAATGACGGGC	0.398	0.383	-0.133	0.541	-0.663	1.77	1.28	1.08	-0.197	0.478	2.42	3.14	0.0662	-0.844	0.341	1.06	0.171	1	-0.58	1.76
TCTAGTTGGTCACGGACGTCACACACGACGGGTA	0.24	0.203	-0.153	0.406	0.211	0.764	1.24	1.59	2.77	1.95	2.14	1.94	1.1	1.25	0.55	0.245	0.184	0.485	0.469	1.57
TCTAGTTGGTCAAAGGTCATACACTCGAAATGCG	5.83	6.03	4.66	5.62	2.02	6.59	10.8	9.47	9.65	10.2	3.45	5.82	1.78	2.27	4.5	6.04	3.03	7.27	3.78	4.73
TCGAGTAGGTTACCAATGGTGCATTCAGCTTTCT	-0.236	1.22	-0.491	0.425	-1.1	0.801	0.0197	1.1	0.784	1.06	3.28	2.62	-0.362	-0.313	-0.186	-0.18	-0.657	0.145	-1.04	0.684
AATACAGGGTCACTAGGCCAGGGTAGGTACGAAT	5.78	4.57	1.02	3.79	0.895	5.76	7.68	6.2	3.37	5.35	3.28	6	2.53	1.9	2.35	3.05	0.325	3.76	1.02	4.23
CGAACGATGGCATGAGTTGATAGCAAATGCCGAT	-0.377	-0.686	-0.408	-0.556	-0.839	-0.496	0.77	0.203	0.0969	-0.044	-0.534	-0.676	-0.379	-0.0268	0.126	-0.184	-0.0321	-0.0116	-0.0736	-0.391
